# Records with an inconclusive call do not appear. Active and inactive are the calls of the source.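 How the source made its calls, unless noted: active means normalized viability below 100% at a tested concentration; inactive means the rest.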
# What was measured:
# [1] = viability loss in pontine glioma line – cell-based, SU-DIPG-XVII, MIPE5.0, CellTiter-Glo, qHTS, dose response (AID 1347060; cut-off not given, nearly all actives have AC50 up to about 26 µM;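 further: cells exposed to compound for 48 hours before viability readout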); details: CellTiter-Glo ATP luminescence
# [2] = viability loss in pontine glioma line – cell-based, SU-DIPG-XIII, MIPE4.0, CellTiter-Glo, qHTS, dose response (AID 1347061; cut-off not given, nearly all actives have AC50 up to about 37 µM;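 further: cells exposed to compound for 48 hours before readout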); details: CellTiter-Glo ATP luminescence
# [3] = viability loss in pontine glioma line – cell-based, JHH-DIPG-1, MIPE4.0, CellTiter-Glo, qHTS, dose response (AID 1347062; cut-off not given, nearly all actives have AC50 up to about 27 µM;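 further: cells exposed to compound for two days before readout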); details: JHH-DIPG-1 viability, CellTiter-Glo ATP luminescence
# [4] = viability loss in pontine glioma line – cell-based, SU-DIPG-IV, MIPE4.0, CellTiter-Glo, qHTS, dose response (AID 1347063; cut-off not given, nearly all actives have AC50 up to about 30 µM;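 further: compound exposure lasted 48 hours before the viability readout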); details: CellTiter-Glo ATP luminescence
# [5] = viability loss in pontine glioma line – cell-based, SU-DIPG-XXV, MIPE5.0, CellTiter-Glo, qHTS, dose response (AID 1347065; cut-off not given, nearly all actives have AC50 up to about 26 µM;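 further: cells exposed to compound for 48 hours before ATP readout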); details: CellTiter-Glo ATP luminescence
# [6] = growth inhibition of DIPG cells – cell-based, MIPE4.0 library, CellTiter-Glo luminescence, qHTS (AID 1347066; cut-off not given, nearly all actives have AC50 up to about 30 µM;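 further: cells exposed to compound for 48 hours before readout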); details: SU-DIPG-VI viability, CellTiter-Glo ATP luminescence
# [7] = JHH-DIPG-1 glioma cell viability, MIPE5.0 library, CellTiter-Glo luminescence, qHTS (AID 1347067; cut-off not given, nearly all actives have AC50 up to about 26 µM;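 further: cells exposed to compound for 48 hours before readout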); details: JHH-DIPG-1 glioma viability, CellTiter-Glo ATP luminescence
# [8] = viability loss with induced miR-34 in A549 – imaging, A549 dox-inducible miR-34, nuclei and caspase counts, primary screen (AID 1347080;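 active means compounds whose cell count with miR-34 switched on is under 0.7 times the count with it off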); details: A549 miR-34 inducible, Hoechst nuclei count, 48 h
# [9] = compounds altering HSF1 focus formation in cells – imaging, Selleck Cancer Library (AID 1347162; in the data active means plate-normalised HSF1 focus index below about 0.46); details: human cells, HSF1 nuclear foci imaging, at 10 µM; SSMD: measured here: HSF1 foci SSMD mean; cell count: measured here: cell number; plate-normalised HSF1 focus index: stronger effect = lower value
# [10] = MELAS cybrid and Rieske KO viability enhancers – cell-based, MELAS cybrids, Rieske KO mouse fibroblasts, CellTiter-Glo, primary screen (AID 1508586;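 active means mean z-score across replicates of 1.96 or higher in either the MELAS or the Rieske mutant cell line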;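 further: z relative to plate mean and SD of compound and empty wells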); details: low glucose
# [11] = drug combination growth inhibition, ovarian cancer – cell-based, oncology-focused library, rucaparib conditional, profiling panel (AID 1508598); details: patient-derived ovarian cancer cells, CellTiter-Glo viability, 144 h, stronger effect = lower value
structure (smiles),measurement,setting,value
CN(C)Cc1c(C(=O)NCCOc2ccc(C(=O)NO)cc2)oc2ccccc12,AC50,[1],4170 nM (active)
same,AC50,[2],4690 nM (active)
same,AC50,[3],935 nM (active)
same,AC50,[4],3320 nM (active)
same,AC50,[5],833 nM (active)
same,AC50,[6],2960 nM (active)
same,AC50,[7],934 nM (active)
same,fold change,"[8]; stronger effect = lower value, cell number ratio, induced over uninduced",1.4 (inactive)
same,fold change,[8]; measured here: relative caspase fold change +Dox/-Dox,0.9
same,cell count,"[8]; measured here: total cells with miR-34 induction, stronger effect = lower value",1280
same,cell count,[8]; measured here: total cells without miR-34 induction,916
same,SSMD,[9],0.722
same,cell count,[9],7540
same,plate-normalised HSF1 focus index,[9],1.05 (inactive)
same,z-score,"[10]; MELAS cybrid survival, CellTiter-Glo 48 h, stronger effect = higher value",0.162 (inactive)
same,z-score,"[10]; Rieske KO mouse fibroblast survival, CellTiter-Glo 72 h",-1.7
same,viability,"[11]; at 0.000305 µM, OCI-C5x cells, with rucaparib 10 µM, 100% = cells with rucaparib alone",130% (inactive)
same,viability,"[11]; at 0.000305 µM, OCI-C5x cells, without rucaparib",128% (inactive)
same,viability,"[11]; at 0.000305 µM, OCI-P5x cells, with rucaparib 20 µM, 100% = cells with rucaparib alone",105% (inactive)
same,viability,"[11]; at 0.000305 µM, OCI-P5x cells, without rucaparib",104% (inactive)
same,viability,"[11]; at 0.00122 µM, OCI-C5x cells, with rucaparib 10 µM, 100% = cells with rucaparib alone",129% (inactive)
same,viability,"[11]; at 0.00122 µM, OCI-C5x cells, without rucaparib",123% (inactive)
same,viability,"[11]; at 0.00122 µM, OCI-P5x cells, with rucaparib 20 µM, 100% = cells with rucaparib alone",103% (inactive)
same,viability,"[11]; at 0.00122 µM, OCI-P5x cells, without rucaparib",104% (inactive)
same,viability,"[11]; at 0.00488 µM, OCI-C5x cells, with rucaparib 10 µM, 100% = cells with rucaparib alone",144% (inactive)
same,viability,"[11]; at 0.00488 µM, OCI-C5x cells, without rucaparib",128% (inactive)
same,viability,"[11]; at 0.00488 µM, OCI-P5x cells, with rucaparib 20 µM, 100% = cells with rucaparib alone",97.2% (active)
same,viability,"[11]; at 0.00488 µM, OCI-P5x cells, without rucaparib",101% (inactive)
same,viability,"[11]; at 0.0195 µM, OCI-C5x cells, with rucaparib 10 µM, 100% = cells with rucaparib alone",118% (inactive)
same,viability,"[11]; at 0.0195 µM, OCI-C5x cells, without rucaparib",131% (inactive)
same,viability,"[11]; at 0.0195 µM, OCI-P5x cells, with rucaparib 20 µM, 100% = cells with rucaparib alone",81.2% (active)
same,viability,"[11]; at 0.0195 µM, OCI-P5x cells, without rucaparib",97.1% (active)
same,viability,"[11]; at 0.0781 µM, OCI-C5x cells, with rucaparib 10 µM, 100% = cells with rucaparib alone",121% (inactive)
same,viability,"[11]; at 0.0781 µM, OCI-C5x cells, without rucaparib",138% (inactive)
same,viability,"[11]; at 0.0781 µM, OCI-P5x cells, with rucaparib 20 µM, 100% = cells with rucaparib alone",91.6% (active)
same,viability,"[11]; at 0.0781 µM, OCI-P5x cells, without rucaparib",104% (inactive)
same,viability,"[11]; at 0.313 µM, OCI-C5x cells, with rucaparib 10 µM, 100% = cells with rucaparib alone",123% (inactive)
same,viability,"[11]; at 0.313 µM, OCI-C5x cells, without rucaparib",132% (inactive)
same,viability,"[11]; at 0.313 µM, OCI-P5x cells, with rucaparib 20 µM, 100% = cells with rucaparib alone",69.9% (active)
same,viability,"[11]; at 0.313 µM, OCI-P5x cells, without rucaparib",79.9% (active)
same,viability,"[11]; at 1.25 µM, OCI-C5x cells, with rucaparib 10 µM, 100% = cells with rucaparib alone",135% (inactive)
same,viability,"[11]; at 1.25 µM, OCI-C5x cells, without rucaparib",150% (inactive)
same,viability,"[11]; at 1.25 µM, OCI-P5x cells, with rucaparib 20 µM, 100% = cells with rucaparib alone",82.3% (active)
same,viability,"[11]; at 1.25 µM, OCI-P5x cells, without rucaparib",77.6% (active)

# Source: PubChem BioAssay
